Test results taken from the supplement of paper PMC6897291.

System: U-2932
Test: growth inhibition by drug alone (1 - RLU/untreated control) (fraction); higher = stronger inhibition
Details: 177Lu-lilotomab satetraxetan 0 ug/ml
Description: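 U-2932 ABC-DLBCL cells were pretreated or not for 18 h with 1 ug/ml 177Lu-lilotomab satetraxetan (600 MBq/mg), washed and seeded (3000 cells/well) on 384-well plates pre-printed with the Selleck Cambridge Cancer Compound library. Viability was read by RealTime-Glo luminescence on days 3-6 after seeding. Effect = 1 - RLU/mean RLU of the 48 untreated no-drug control wells per plate; Bliss score = (M-E)/(1-Fa), with E the expected Bliss-additive effect.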

| SMILES | growth inhibition by drug alone (10 nM, time (day): 3) | growth inhibition by drug alone (10 nM, time (day): 4) | growth inhibition by drug alone (10 nM, time (day): 5) | growth inhibition by drug alone (10 nM, time (day): 6) | growth inhibition by drug alone (1000 nM, time (day): 3) | growth inhibition by drug alone (1000 nM, time (day): 4) | growth inhibition by drug alone (1000 nM, time (day): 5) | growth inhibition by drug alone (1000 nM, time (day): 6) |
| --- | --- | --- | --- | --- | --- | --- | --- | --- |
| O=C(Cc1ccc(-c2ccc(OCCN3CCOCC3)cc2)cn1)NCc1ccccc1 | 0.144 | 0.134 | 0.0891 | 0.0449 | 0.964 | 0.971 | 0.975 | 0.978 |
| Cc1ccnc(NS(=O)(=O)c2ccc(NC(=O)Nc3ccc(S(=O)(=O)Nc4nccc(C)n4)cc3)cc2)n1 | 0.175 | 0.112 | -0.00245 | -0.0763 | 0.114 | 0.089 | -0.0667 | -0.0262 |
| COc1ccc(/C=C\c2cc(OC)c(OC)c(OC)c2)cc1O [Combretastatin A4] | 0.967 | 0.973 | 0.979 | 0.983 | 0.965 | 0.975 | 0.981 | 0.985 |
| C[C@@H](Oc1cc(-n2cnc3ccc(CN4CCN(C)CC4)cc32)sc1C(N)=O)c1ccccc1C(F)(F)F | 0.444 | 0.458 | 0.438 | 0.516 | 0.94 | 0.961 | 0.973 | 0.981 |
| N#CC1(c2ccc(NC(=O)c3cccnc3NCc3ccncc3)cc2)CCCC1 [Apatinib (YN968D1)] | 0.0813 | 0.0775 | 0.0186 | -0.0775 | -0.000689 | 0.0222 | -0.108 | -0.279 |
